Compound activity from PubChem BioAssay.
Shown are actives, neighbours in structure and some others; about 10% of the full set was active somewhere.
CCT chaperon mod = changes cytosolic chaperonin activity; purified chaperonin ATPase assay, HTRF ADP detection, 30 min; 360,000 tested, 0.3% active; AID 651819; activity change, % (no concentration beside the values), hits read low; in the data active = activity change below about -30%
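Nucleotide hydrolysis assay: TRiC at 20–40 nM final (set by batch activity) with 10 uM ATP, 30 min at 37 °C, in presence of 76 uM compound. Detection by competitive ADP HTRF, 30 min ambient.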
MmCpn inh = blocks the Methanococcus maripaludis chaperonin Mm-Cpn; purified Mm-Cpn ATPase, ADP Transcreener TR-FRET; Potency, µM (top dose mostly 76.9 µM), for the others: at the top dose activity, negative = inhibition, most hits filed as inhibitors; 330,000 tested, 0.031% active; AID 504842; note: potency is the fitted concentration of half-maximal effect; nearly all actives have a fitted effect of over 80% in size
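ATPase turnover read by TR-FRET ADP competition (Eu cryptate antibody/ADP-d2, 665/590 nm): 10uM ATP final, 25nM Mm-CPN final, 30 min 37degC after 10-min compound preincubation, pH 7.4 Tris/KCl/MgCl2/DTT buffer.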
Sfp inh = Sfp phosphopantetheinyl transferase inhibition; 310,000 tested, 3.5% active; AID 1490; Q9F4F7; Biochemical Sfp PPTase activity, qHTS; Potency, µM, without a hit: largest response in the series, negative = inhibition, usual class: inhibitors;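 note: the enzyme is Sfp with the accession as filed and its product quenches rhodamine fluorescence; potency is the fitted concentration of half-maximal effect; 0% = enzyme reaction without inhibitor and -100% = no enzyme wells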
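Fluorescence-quenching assay: 15 nM Sfp-PPTase preincubated 15 min at room temperature with compound, then 5 uM rhodamine-CoA and 12.5 uM BHQ-2-labelled YbbR peptide added. Fluorescence (ex 525/em 598 nm) read at start and after 30 min; difference gives rate.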
VDR inh = vitamin D3 receptor (human) inhibition; P11473; VDR-SRC2-3 peptide fluorescence polarization, 2 h; Potency, µM, inactives show max response, negative = inhibition, hits mostly inhibitors; 400,000 tested, 0.93% active; AID 504847; note: potency is the fitted concentration of half-maximal effect
Target sequence (P11473 whole entry, looked up): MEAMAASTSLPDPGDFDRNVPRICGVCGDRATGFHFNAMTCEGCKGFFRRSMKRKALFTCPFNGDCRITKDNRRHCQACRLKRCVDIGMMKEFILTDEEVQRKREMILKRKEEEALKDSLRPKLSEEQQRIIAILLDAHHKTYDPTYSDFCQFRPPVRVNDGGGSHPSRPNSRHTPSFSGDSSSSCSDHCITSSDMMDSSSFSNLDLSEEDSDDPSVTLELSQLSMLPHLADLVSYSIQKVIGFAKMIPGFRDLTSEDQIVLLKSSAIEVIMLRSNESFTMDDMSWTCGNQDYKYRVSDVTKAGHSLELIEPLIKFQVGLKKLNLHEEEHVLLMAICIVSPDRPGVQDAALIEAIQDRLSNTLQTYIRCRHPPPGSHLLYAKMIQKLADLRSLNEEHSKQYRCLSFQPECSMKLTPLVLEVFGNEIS
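Fluorescence polarization assay measuring small-molecule disruption of VDR binding to the coregulator peptide SRC2-3. Compounds were pin-transferred (23 nl) into the reagent mix and incubated 2 h at room temperature before reading.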
G9a block = blocks human histone lysine methyltransferase G9a; Potency, µM (series often up to 102 µM), for inactives: at the top dose activity, negative = inhibition, hits mostly inhibitors; AID 504332; G9a H3K9 monomethylation, AlphaScreen, 2 h; 350,000 tested, 8.8% active; Q96KQ7; note: potency is the fitted concentration of half-maximal effect; nearly all actives have a fitted effect of over 75% in size
Target sequence (Q96KQ7 913-1193 limits assumed): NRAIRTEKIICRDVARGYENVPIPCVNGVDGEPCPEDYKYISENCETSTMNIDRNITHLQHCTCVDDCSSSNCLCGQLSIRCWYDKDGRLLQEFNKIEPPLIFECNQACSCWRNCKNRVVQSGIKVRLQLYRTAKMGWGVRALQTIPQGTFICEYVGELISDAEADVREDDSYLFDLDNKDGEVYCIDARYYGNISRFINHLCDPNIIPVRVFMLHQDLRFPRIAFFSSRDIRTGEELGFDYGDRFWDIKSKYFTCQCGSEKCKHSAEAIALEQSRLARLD
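AlphaScreen read-out: biotin-H3K9 peptide (500 nM) methylation by 20 nM enzyme with 20 uM SAM, 2 h at room temperature after 15 min compound preincubation; anti-monomethyl H3K9 antibody plus donor/acceptor beads, 10 min dark.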
PLK1 PBD block = PLK1 (human) polo-box domain binding inhibition; Potency, µM, without a hit: max response, negative = inhibition, actives largely listed as inhibitors; Plk1 PBD binding of FITC phosphopeptide, fluorescence polarization; 360,000 tested, 2.8% active; P53350; AID 720504; note: potency is the fitted concentration of half-maximal effect; series mostly up to about 57 µM; nearly all actives have a fitted effect of over 65% in size
Active calls of the source: *; [ ] = remark or other dose. Unless noted, calls come from the whole dose curve; as a rule, active = well fitted curve in the direction sought with a large enough effect; inconclusive = small, poorly fitted or top-dose-only effect, or another doubt; inactive = no such curve, though single readings can be large; an effect the other way counts as inactive or inconclusive. Unless noted, % is set by controls: 0 for no effect and ±100 for the full control effect.

For NS(=O)(=O)c1ccc(NCCCn2ccnc2)c([N+](=O)[O-])c1 the results were CCT chaperon mod -3.3, MmCpn inh 0.3%, Sfp inh -1.6%, VDR inh 2.9%, G9a block 14.3% and PLK1 PBD block -3.0%.
For Cc1cc(C)c2[nH]c(=O)c(CN(Cc3ccco3)C(=O)c3cccs3)cc2c1 the results were MmCpn inh -2.9%, Sfp inh inconclusive and G9a block 0.5%[59 µM].
For CCC(=O)N1c2ccccc2[C@@H](N(C(C)=O)c2ccccc2)C[C@H]1C the results were CCT chaperon mod -78.7*, MmCpn inh -0.8%, Sfp inh 2.7%, VDR inh -3.5%, G9a block -1.8%[12.7 µM] and PLK1 PBD block -12.4%.
Screening CC(=O)N1CCc2cc(S(=O)(=O)CCC(=O)NCc3ccc(C)o3)ccc21 returned CCT chaperon mod 0.8, MmCpn inh 3.8%, Sfp inh 25.1µM*, VDR inh -6.6% and PLK1 PBD block -19.2%.
For CCOc1ccc(-n2c(N)c(C(=O)N3CCN(C)CC3)sc2=S)cc1 the results were CCT chaperon mod -1.6, MmCpn inh 1.3%, Sfp inh 14.0%, VDR inh -3.1%, G9a block 44.7µM* and PLK1 PBD block -8.3%.
Screening Cc1cc(C)c(Cn2cnc3nc4c(cc3c2=O)CCCC4)c(C)c1 returned VDR inh 2.0% and G9a block 0.1%[59 µM].
`S=c1nc(-c2ccccc2Br)[nH][nH]1` gave CCT chaperon mod -1.2, MmCpn inh 3.9%, Sfp inh -12.4%, VDR inh -2.4%, G9a block 0.794µM* and PLK1 PBD block inconclusive.
CO/N=C\Cc1oc(=O)c(NC(=O)c2ccccc2)cc1C(=O)OC was read as CCT chaperon mod -2.8, MmCpn inh -0.6%, Sfp inh -10.5%, VDR inh 9.1%, G9a block 31.6µM* and PLK1 PBD block inconclusive.
`c1coc(-c2nc3cc4ccccc4cc3nc2-c2ccco2)c1` gave VDR inh 22.4µM*.
For Cc1cc(C)c2c(=O)cc(C(=O)Nc3sc4c(c3C(=O)NCC3CCCO3)CCCC4)oc2c1 (configuration not stated) the results were VDR inh 6.2% and G9a block -2.7%[59 µM].
`O=C(Nc1nnc(S(=O)(=O)N2CCN(c3ccc(F)cc3)CC2)s1)c1ccco1` gave CCT chaperon mod 1.0, MmCpn inh -0.9%, Sfp inh -15.7%, VDR inh 3.3%, G9a block 44.7µM* and PLK1 PBD block -10.3%.
CCOc1ccc2cc(C#N)c(SCC(=O)N3CCOCC3)nc2c1 was read as CCT chaperon mod -1.5, MmCpn inh -29.7%, Sfp inh -11.2%, VDR inh 5.7%, G9a block 50.1µM* and PLK1 PBD block -5.4%.
Screening CC1C(=O)N(S(=O)(=O)c2ccc([N+](=O)[O-])cc2)[C@H]1c1ccc2ccccc2c1 (some centres not stated) returned Sfp inh -20.7% and VDR inh inconclusive.
Screening Cc1occc1C(=O)N=Nc1c(O)n(C)c2ccccc12 returned CCT chaperon mod 1.1, MmCpn inh -1.1%, Sfp inh -0.4%, VDR inh 12.6%, G9a block inconclusive and PLK1 PBD block -11.9%.
For Cc1ccc2c(c1Br)C(O)(CC(=O)c1ccc(F)cc1)C(=O)N2 (configuration not stated) the results were VDR inh 12.2% and G9a block -1.5%[59 µM].
Screening COc1ccc(C2=CC3=C(Br)C(=O)C(C)(OC(=O)CCc4ccccc4)C(=O)C3=CO2)cc1 (configuration not stated) returned Sfp inh -14.5% and VDR inh -0.6%.
For Cn1c(-c2csc(-c3ccccc3)n2)n[nH]c1=S the results were CCT chaperon mod -0.4, MmCpn inh -12.2%, Sfp inh -9.7%, VDR inh -9.2%, G9a block -135.7%[59 µM] and PLK1 PBD block -26.3%.
Screening O=C(Nc1ccc2nc(SCC(=O)N3CCOCC3)sc2c1)c1ccc(Cl)cc1 returned VDR inh 0.6% and G9a block -0.8%[59 µM].
For COc1ccccc1N1CCN(S(=O)(=O)c2c(C(=O)N3CCOCC3)c(C)n(C)c2C)CC1 the results were CCT chaperon mod 0.4, MmCpn inh 1.8%, Sfp inh 12.0%, VDR inh inconclusive, G9a block -2.8%[59 µM] and PLK1 PBD block 3.36µM*.
Screening COc1cc2[nH]c(=O)n(CCCC(=O)N(C)Cc3ccccc3)c(=O)c2cc1OC returned VDR inh 3.1% and G9a block -0.4%[59 µM].
Screening Cc1ccc(-c2cc(C(=O)N3CCN(S(=O)(=O)c4ccc(Br)cc4)CC3)[nH]n2)c(C)c1 returned VDR inh 10.4% and G9a block 2.3%[59 µM].
Screening CCN1CCc2nc3sc(C(=O)N4CCc5ccccc5C4)c(N)c3cc2C1 returned CCT chaperon mod 1.1, MmCpn inh 1.0%, Sfp inh 44.7µM*, VDR inh -14.0%, G9a block 20µM* and PLK1 PBD block -16.9%.
Screening CCOC(=O)/C=C(\C)Sc1cc(O)c2ccccc2c1O returned CCT chaperon mod 0.7, MmCpn inh -1.5%, Sfp inh 7.94µM*, VDR inh 20µM*, G9a block 2.51µM* and PLK1 PBD block 10.6µM*.
For CCOC(=O)c1c(-c2ccccc2)csc1NC(=O)C(C)NCCCN1CCOCC1 (configuration not stated) the results were CCT chaperon mod -1.0, MmCpn inh -1.2%, Sfp inh 39.8µM*, VDR inh 2.0%, G9a block 11.2µM* and PLK1 PBD block -4.0%.
Screening CCCCN(CCCC)C(=S)N/N=C/c1c(C)[nH]n(-c2ccccc2)c1=O returned CCT chaperon mod -88.6*, MmCpn inh 2.4%, Sfp inh -4.8%, VDR inh -3.6%, G9a block inconclusive and PLK1 PBD block -20.5%.
Screening COc1ccccc1-n1cc(-c2ccccc2)[nH]c1=S returned CCT chaperon mod -18.0, MmCpn inh -5.2%, Sfp inh -20.1%, VDR inh 4.5%, G9a block 10µM* and PLK1 PBD block inconclusive.
